# PubChem BioAssay AID1224864 (Chung Lab, Department of Pediatrics, Emory University, 2016)
# Screen size: about 2,000 compounds; about 20 (1%) were called active. This is one part of a sample in which actives are shown more often than they occur. How the calls were made is not given here. Residues, ends and D or L forms follow the SMILES beside them. *: point of attachment. Boc = CC(C)(C)OC(=O)*; OBn = c1ccc(CO*)cc1
# Biological target: Cystic fibrosis transmembrane conductance regulator (Homo sapiens) (UniProt P13569)
# Sequence (P13569 whole entry, looked up, stated change not applied): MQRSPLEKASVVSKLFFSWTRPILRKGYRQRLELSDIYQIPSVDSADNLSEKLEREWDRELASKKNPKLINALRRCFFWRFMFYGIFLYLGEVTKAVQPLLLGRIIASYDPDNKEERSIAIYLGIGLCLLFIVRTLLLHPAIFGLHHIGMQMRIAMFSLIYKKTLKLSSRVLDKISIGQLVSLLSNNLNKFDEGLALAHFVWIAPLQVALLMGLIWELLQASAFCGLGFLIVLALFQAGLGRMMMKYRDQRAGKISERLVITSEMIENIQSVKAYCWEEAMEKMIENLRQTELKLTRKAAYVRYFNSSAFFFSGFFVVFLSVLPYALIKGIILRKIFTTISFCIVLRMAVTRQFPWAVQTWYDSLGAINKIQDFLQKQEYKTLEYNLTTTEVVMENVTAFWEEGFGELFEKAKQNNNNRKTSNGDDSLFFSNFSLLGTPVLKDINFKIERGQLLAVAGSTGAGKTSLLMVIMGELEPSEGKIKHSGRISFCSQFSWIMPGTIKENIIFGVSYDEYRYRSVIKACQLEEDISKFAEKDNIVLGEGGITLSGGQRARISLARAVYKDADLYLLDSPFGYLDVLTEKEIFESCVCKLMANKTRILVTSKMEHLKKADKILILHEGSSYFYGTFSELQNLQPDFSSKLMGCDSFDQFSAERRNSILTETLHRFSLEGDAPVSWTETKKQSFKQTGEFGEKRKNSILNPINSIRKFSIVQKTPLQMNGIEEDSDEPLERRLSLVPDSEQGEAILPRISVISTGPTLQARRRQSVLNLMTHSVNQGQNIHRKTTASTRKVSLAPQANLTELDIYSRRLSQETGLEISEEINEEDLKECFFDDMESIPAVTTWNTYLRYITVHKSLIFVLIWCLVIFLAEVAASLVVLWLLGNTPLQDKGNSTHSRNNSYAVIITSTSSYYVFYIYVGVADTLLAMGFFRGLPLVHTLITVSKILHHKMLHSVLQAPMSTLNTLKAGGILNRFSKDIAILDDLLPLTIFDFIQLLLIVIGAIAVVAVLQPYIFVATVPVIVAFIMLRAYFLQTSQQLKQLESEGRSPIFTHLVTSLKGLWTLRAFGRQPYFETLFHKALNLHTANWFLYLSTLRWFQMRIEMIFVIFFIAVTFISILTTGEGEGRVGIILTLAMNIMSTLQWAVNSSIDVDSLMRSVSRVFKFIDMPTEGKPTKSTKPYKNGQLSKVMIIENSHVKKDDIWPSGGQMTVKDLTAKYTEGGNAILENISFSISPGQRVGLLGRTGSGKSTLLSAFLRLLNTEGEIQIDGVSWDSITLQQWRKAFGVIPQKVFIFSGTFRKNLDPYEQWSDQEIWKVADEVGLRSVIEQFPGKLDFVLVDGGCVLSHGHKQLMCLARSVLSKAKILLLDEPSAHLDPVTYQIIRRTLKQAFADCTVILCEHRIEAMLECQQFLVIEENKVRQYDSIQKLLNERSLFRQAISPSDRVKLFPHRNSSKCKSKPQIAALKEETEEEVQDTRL
# Test: F508del-CFTR plasma membrane relocalization enhancers – imaging, HeLa, high-content microscopy, immunofluorescence, primary screen (AID 1224864);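 further: HeLa cells stably expressing F508del-CFTR stained with 3G11 antibody against NBD1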;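 on plasma membrane CFTR intensity: mean immunofluorescence in a thin cell-margin band taken as plasma membrane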
# Conditions: PM immunofluorescence imaging, 24 h, at 10 µM, stronger effect = higher value, relative to vehicle wells set at 100; total CFTR intensity: measured here: total cellular F508del-CFTR signal
SMILES,plasma membrane CFTR intensity,total CFTR intensity
COc1ccccc1NC(=O)N1CCc2[nH]c3ccc(Cl)cc3c2C1,92% (inactive),84%
CC(=O)N=c1sc(S(N)(=O)=O)nn1C,125% (active),144%
CC(COc1ccccc1)N(CCCl)Cc1ccccc1 (stereo not drawn),78% (inactive),80%
O=C1OC(=O)C2C1[C@@H]1CC[C@H]2O1 (stereo partly drawn),120% (active),133%
COc1ccc2c(c1OC)C(=O)NC(C)=C(C(=O)OC(C)(C)C)C2O (stereo not drawn),87% (inactive),90%
COc1ccc(S(=O)(=O)NC(Cc2cnc[nH]2)C(=O)O)cc1 (stereo not drawn),75% (inactive),82%
CC(C)OC(=O)C1C(=O)CC(C)(O)C(C(=O)OC(C)C)C1c1cccc(O)c1 (stereo not drawn),77% (inactive),78%
CN1C(=O)C(O)(CC(=O)c2ccccc2O)c2cc(Br)ccc21 (stereo not drawn),159% (inactive),190%
CCC(CO)NCCNC(CC)CO (stereo not drawn),86% (inactive),88%
COc1cc(C(=O)Nc2ccc(N(C)C)cc2)c([N+](=O)[O-])cc1OC,100% (inactive),106%
CC(C)(C)C(=O)NC(=S)NNC(=O)c1ccncc1,94% (inactive),90%
O=C(NCCO)c1ccc(Cl)c(Cl)c1,90% (inactive),90%
FC(F)(F)c1ccc(-c2noc(CN3CCCN(C4CCCCC4)CC3)n2)cc1,95% (inactive),100%
O=C(O)c1ccc(N2C(=O)/C(=C\c3ccccc3)N=C2c2ccccc2)cc1,78% (inactive),78%
COc1cc(CNc2nnnn2C)ccc1OCc1ccc(F)cc1Cl,79% (inactive),78%
COc1ccc2c(c1OC)C(C1c3c(cc4c(c3OC)OCO4)CCN1C)OC2=O (stereo not drawn),116% (inactive),112%
COc1ccc(OC)c(NC2=C(Cl)C(=O)N(Cc3ccccc3)C2=O)c1,88% (inactive),100%
COc1cc(C(=O)OCCCN(C)C)cc(OC)c1OC,89% (inactive),84%
O=c1nc2n(c3c1oc1ccccc13)Cc1ccccc1-2,131% (inactive),133%
COc1ccc2c(c1)c(=O)oc1cc3occ(C(C)(C)C)c3cc12,92% (inactive),88%
CCOc1ccc(NC(=O)N[C@@H](CCSC)C(=O)OC)cc1,88% (inactive),88%
Cn1c2[n+](c3ccc(Cl)cc3c1=O)Cc1ccccc1-2,78% (inactive),85%
O=C1CCCCCN1Cc1ccccc1,86% (inactive),90%

SMILES,plasma membrane CFTR intensity,total CFTR intensity
CCC(C(=O)Nc1ccc2c(c1)OCCO2)c1ccccc1 (stereo not drawn),78% (inactive),76%
CC(C)Cc1nc(NCCN2CCOCC2)c(C#N)c2c1COC(C)(C)C2,96% (inactive),92%
Cc1ccc([N+](=O)[O-])cc1NC1OC(CO)C(O)C1O (stereo not drawn),85% (inactive),85%
Cc1cc(-c2nn(-c3ccccc3F)cc2CN2CCCC(O)C2)c(C)s1 (stereo not drawn),75% (inactive),76%
CN(CCCN1CCOCC1)Cc1cn(C)nc1-c1ccccc1F,84% (inactive),87%
C[C@@H]1C[C@H](Nc2ccccc2)c2ccccc2N1C(=O)c1cccnc1,97% (inactive),103%
Cn1c(=O)c2c(ncn2Cc2ccccc2)n(C)c1=O,81% (inactive),82%
COc1ccc(C(=O)CC2OC(=O)c3c2ccc(OC)c3OC)cc1 (stereo not drawn),118% (inactive),115%
Cc1coc2c1c(C)cc1oc(=O)c(Cc3ccccc3)c(C)c12,91% (inactive),91%
COc1ccc(C2c3c(n[nH]c3C)CC(C)(O)C2C(C)=O)cc1OC (stereo not drawn),87% (inactive),86%
NC12CC3CC(C1)CC(O)(C3)C2,89% (inactive),91%
CO[C@H]1C=CO[C@@]2(C)Oc3c(C)c(O)c4c(O)c(c(/C=N/N5CCN(C)CC5)c(O)c4c3C2=O)NC(=O)C(C)=CC=C[C@H](C)[C@H](O)[C@@H](C)[C@@H](O)[C@@H](C)[C@H](OC(C)=O)[C@@H]1C,113% (active),137%
Cc1ncoc1C(=O)N1CCCC(C(=O)c2ccc(-c3ccccc3)c(F)c2)C1 (stereo not drawn),82% (inactive),75%
CCN(CC)CCOC(=O)C(c1ccccc1)c1ccccc1,86% (inactive),84%
Cc1cc(/C=N/O)c(C)n1-c1ccc(Br)cc1,78% (inactive),82%
CC(NC(=O)c1ccc(OC2CCN(Cc3ccccn3)CC2)cc1)c1ccccc1 (stereo not drawn),73% (inactive),66%
COC(=O)c1ccccc1NC(=O)c1ccc(COc2ccc3c(c2)CCC3)cc1,84% (inactive),83%
Nc1ccc(N)c(C(=O)O)c1,77% (inactive),82%
Cn1c(=O)[nH]c(=O)c2c1nc(Br)n2CCCO,81% (inactive),84%
NS(=O)(=O)c1cc2c(cc1Cl)NC(CSCc1ccccc1)=NS2(=O)=O,84% (inactive),85%
C/C(=N\N=C1/NC(=O)C(CC(=O)Nc2ccc(Cl)cc2)S1)c1ccco1 (stereo not drawn),81% (inactive),80%
CCOC(=O)c1ccc(NC(=S)NCCc2ccccc2F)cc1,81% (inactive),78%
CCOC(=O)C1C(=O)CC(C)(O)C(C(=O)OCC)C1/C=C/c1ccccc1 (stereo not drawn),95% (inactive),102%

SMILES,plasma membrane CFTR intensity,total CFTR intensity
Cc1cccc(CN2CCN(C(c3ccccc3)c3ccc(Cl)cc3)CC2)c1 (stereo not drawn),92% (inactive),107%
CC(=O)Nc1cc(O)cc(O)c1,83% (inactive),93%
CSCCC(NC(C)=O)C(=O)Oc1ccc2c3c(c(=O)oc2c1)CCCC3 (stereo not drawn),80% (inactive),80%
COc1ccc(/C=N\NC(=O)CCc2c(C)n[nH]c2C)c(OC)c1OC,82% (inactive),77%
CC(C)OC(=O)CC1C(=O)NCCN1C(=S)NC(=O)c1ccccc1Cl (stereo not drawn),79% (inactive),80%
COc1ccccc1/C=C/CN1CCN(Cc2ccc(F)cc2)C(CCO)C1 (stereo not drawn),77% (inactive),77%
COC(=O)c1ccc(NC(=O)c2ccccc2SC)cc1,81% (inactive),79%
C(=C\c1ccccc1)/CN1CCN(C(c2ccccc2)c2ccccc2)CC1,107% (active),125%
C[C@]12CC[C@@H]3c4ccc(O)cc4CC[C@H]3[C@@H]1CC[C@@H]2OC(=O)CCC(=O)O,78% (inactive),84%
CC(=O)Nc1ccc(S(=O)(=O)c2ccc(N)cc2)cc1,97% (inactive),95%
CC12CCC(C(=O)NNc3ccccc3)(C(=O)C1=O)C2(C)C (stereo not drawn),92% (inactive),88%
COc1ccc2c(CC(=O)NCC3CCC(C(=O)O)CC3)cc(=O)oc2c1 (stereo not drawn),92% (inactive),94%
CC(C)CN(C)Cc1c(C(=O)N2CCc3ccccc3C2)nc2ccc(Cl)cn12,77% (inactive),81%
COc1cc(CNCc2ccc(OC)c(OC)c2OC)cc(OC)c1,85% (inactive),79%
Cc1cc(OCC(=O)C(C)(C)C)c2c(C)c(C)c(=O)oc2c1,86% (inactive),86%
Cc1cc(C(=O)NC(CC(C)C)C(=O)O)cc(C)c1[N+](=O)[O-] (stereo not drawn),73% (inactive),71%
Cc1cccc(-c2ncc(CN3CCN(CC(C)C)C(CCO)C3)cn2)c1 (stereo not drawn),80% (inactive),81%
CC(=O)N1c2ccccc2C(C)=CC1(C)C,80% (inactive),87%
O=C(O)C(O)c1ccccc1 (stereo not drawn),89% (inactive),81%
COc1ccc(/C=C\c2cc(OC)c(OC)cc2CC[N+](C)(C)C)cc1OC,81% (inactive),82%
O=C1C=CC(=O)C(C2=C3C(=O)N(CCc4ccccc4)CC(=O)N3CCC2)=C1,108% (active),124%
CN(C)c1cc(NC(=O)CN2CCOCC2)c2ccccc2n1,91% (inactive),88%
COc1ccc2c3c([nH]c2c1)C1(NCC3)C(=O)Nc2ccccc21 (stereo not drawn),85% (inactive),81%

SMILES,plasma membrane CFTR intensity,total CFTR intensity
COc1ccc(OC(C)C(=O)Nc2ccc([N+](=O)[O-])cc2)cc1 (stereo not drawn),76% (inactive),72%
CC(C)CC(NC(=O)C(NC(=O)OC(C)(C)C)C(C)C)C(=O)NC(CCC(=O)OCc1ccccc1)C(N)=O (stereo not drawn) (Boc-Val-Leu-Glu(OBn)-NH2; configuration not given here),82% (inactive),80%
CC(C)(CO)CNC(=O)CC1C(=O)NCCN1CC(c1ccccc1)c1ccccc1 (stereo not drawn),85% (inactive),89%
O=C(c1ccco1)N(CCC(c1ccccc1)c1ccco1)Cc1ccco1 (stereo not drawn),99% (inactive),101%
N#C/C(=C\c1ccc(O)c(O)c1)C(=O)NCCCc1ccccc1,78% (inactive),83%
CC(=O)[C@@H]1[C@@H](C(=O)c2ccc(C)cc2)[C@]2(C(=O)Nc3ccccc32)[C@H]2C=Cc3cc(F)ccc3N12,77% (inactive),114%
C#C[C@]1(O)CC[C@H]2[C@@H]3CCc4cc(OC)ccc4[C@H]3CC[C@@]21C,133% (active),141%
Cc1ccc(CN2CCN(CCCc3ccccc3)CC2CCO)cc1 (stereo not drawn),82% (inactive),85%
Cn1c(=O)c2nc3ccccc3nc2n(C)c1=O,96% (inactive),90%
O=C(CN1C(=O)c2ccccc2S1(=O)=O)Nc1ccccc1,84% (inactive),82%
N/C(=N/OS(=O)(=O)c1ccc([N+](=O)[O-])cc1)c1ccncc1,87% (inactive),85%
CC(NCCc1ccc(O)cc1)C(O)c1ccc(O)cc1 (stereo not drawn),101% (inactive),96%
CN(C)CCOCCOc1ccc(Cl)cc1Br,81% (inactive),81%
CNC[C@H](O)c1cccc(O)c1,92% (inactive),96%
CC(C)Cn1c(=S)[nH]c2cc(C(=O)O)ccc2c1=O,78% (inactive),81%
CCOC(=O)C1C2C=CC3(CN(c4ccc(Cl)c(F)c4)C(=O)C13)O2 (stereo not drawn),84% (inactive),83%
CCOC(=O)C(=O)Nc1ccc(Oc2ccccc2)cc1,85% (inactive),84%
C#C[C@]1(O)CC[C@H]2[C@@H]3CCc4cc(O)ccc4[C@H]3CC[C@@]21C,113% (inactive),106%
CCOC(=O)C1=C(N)Oc2c(c(=O)[nH]c3ccccc23)C1c1ccccc1 (stereo not drawn),93% (inactive),96%
Cc1ccc(/C=N/Nc2nc(C(C)(C)C)cs2)o1,135% (active),153%
